From PubChem BioAssay (Tox21)
Records with an inconclusive call do not appear. Calls of active or inactive are those of the source. Unless noted, calls follow the shape of the full dose curve.

Columns and labels:
[1] = qHTS assay to identify small molecule agonists of the vitamin D receptor (VDR) signaling pathway - cell viability counter screen (AID 743224; active = well fitted curve in the direction sought with a large enough effect in the repeat runs; an effect the other way counts as inactive or inconclusive; also: series mostly up to about 63 µM; nearly all actives have a fitted effect of over 50% in size)
Method in brief: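 In parallel with the bla FRET readout, cytotoxicity toward VDR-bla cells after 16 h compound exposure was assessed by CellTiter-Glo, with luminescence recorded after a 30 min room-temperature incubation.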

[2] = qHTS assay to identify small molecule antagonists of the vitamin D receptor (VDR) signaling pathway - cell viability counter screen (AID 743225; active = well fitted curve in the direction sought with a large enough effect in the repeat runs; an effect the other way counts as inactive or inconclusive; also: nearly all actives have a fitted effect of over 50% in size)
Method in brief: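 Luminescent cell viability (CellTiter-Glo) in VDR-bla HEK 293T cells after 16 h compound exposure at 37C in the presence of 3 nM final 1-alpha,25-dihydroxy vitamin D3.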

[3] = qHTS assay to identify small molecule agonists of the NFkB signaling pathway (AID 1159509; active = well fitted curve in the direction sought with a large enough effect in the signal ratio in the repeat runs, not every such curve was filed as active; the % refers to the signal ratio; also: series mostly up to about 61 µM)
Method in brief: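 Pathway activation was measured in ME-180 cells stably expressing beta-lactamase under NF-kB response element control. Substrate cleavage was read as the 460/530 nm emission shift after 5 hr compound incubation.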

[4] = qHTS assay to identify small molecule agonists of the NFkB signaling pathway - cell viability counter screen (AID 1159515); also: series mostly up to about 61 µM; nearly all actives have a fitted effect of over 55% in size
Method in brief: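 Plate 2,000 NFkB-bla ME-180 cells/well; incubate overnight. Add compounds, 5 hr at 37 C. Add FRET substrate, 1.5 hr RT. Add CellTiter-Glo, 30 min RT; read luminescence.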

[5] = qHTS assay to identify small molecule agonists of the endoplasmic reticulum stress response signaling pathway (AID 1159516; active = well fitted activation curve with a large enough effect in the signal ratio in the repeat runs, not every such curve was filed as active; the % refers to the signal ratio)
Method in brief: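 Beta-lactamase expression from the ER stress response element in HeLa reporter cells is quantified with the LiveBLAzer B/G FRET substrate, read at 405 nm excitation after 2 hr at room temperature, following 5 hr compound treatment at 37 C.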

[6] = qHTS assay to identify small molecule agonists of the endoplasmic reticulum stress response signaling pathway - cell viability counter screen (AID 1159517); also: series mostly up to about 61 µM; nearly all actives have a fitted effect of over 50% in size
Method in brief: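 In parallel with the ESRE reporter read, cytotoxicity was scored by CellTiter-Glo luminescence (30 min, room temperature) on HeLa ESRE-bla cells dosed for 5 hr.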

[7] = qHTS assay to identify small molecule antagonists of the retinoid-related orphan receptor gamma (ROR-gamma) signaling pathway - cell viability counter screen (AID 1159520; active = well fitted curve in the direction sought with a large enough effect in the repeat runs; an effect the other way counts as inactive or inconclusive; also: nearly all actives have a fitted effect of over 50% in size)
Method in brief: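 Tet-on ROR gamma CHO cells were given compounds for 2 hr, then doxycycline hyclate at 1 uM final, and incubated 16 hr at 37 C. Viability was measured as ATP content by CellTiter-Glo luminescence.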

[8] = target: Nuclear receptor ROR-gamma (Homo sapiens) (UniProt P51449); experiment: qHTS assay to identify small molecule antagonists of the retinoid-related orphan receptor gamma (ROR-gamma) signaling pathway (AID 1159521; active = well fitted curve in the direction sought with a large enough effect in the repeat runs; an effect the other way counts as inactive or inconclusive)
Method in brief: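 CHO cells expressing RORγ under a TET-on promoter, luciferase under RORE control. Dox 1 uM final, 16 h; compounds added 2 h prior. Luminescence decrease measured.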

[9] = qHTS assay to identify small molecule agonists of the AP-1 signaling pathway - cell viability counter screen (AID 1159525); also: nearly all actives have a fitted effect of over 55% in size
Method in brief: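 Same-well cytotoxicity counter screen of the Tox21 10K library in ME-180 cells. The readout is ATP-dependent luminescence after 5 h compound treatment. Data are normalised to DMSO and tetra n-octyl ammonium bromide controls.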

[10] = qHTS assay to identify small molecule agonists of the AP-1 signaling pathway (AID 1159526)

Measured: Potency

C1OCOCO1
inactive: all assays above

CCc1ccc(O)c(OC)c1
inactive: all assays above

COC(C)(C)CCCC(C)CC=O (centres undefined)
inactive: all assays above

CN1CC(=O)NC1=N
inactive: all assays above

FC(F)OC(Cl)C(F)(F)F (centres undefined)
inactive: all assays above

Cc1cccc(C)c1NC(=O)C(C)N (centres undefined)
inactive: all assays above

CC(C)(O)C#CC(C)(C)O
inactive: all assays above

C[C@H]1C[C@@H](O)CC(C)(C)C1
inactive: all assays above

CC(C)=CCCC(C)CC(=O)O (centres undefined)
inactive: all assays above

O=C(O)CNC(=O)c1ccc([N+](=O)[O-])cc1
not listed: [1]
inactive: all other assays above

CCC(C)C1CCCCC1=O (centres undefined)
inactive: all assays above

CC(C)CNCC(C)C
inactive: all assays above

CCCCCCCCCCCCCCCCC
inactive: all assays above

CC(C)NCCCC1(C(N)=O)c2ccccc2-c2ccccc21
inactive: all assays above

C1CN(CCOCCN2CCOCC2)CCO1
inactive: all assays above

CC1=CC(C)C(C=O)CC1 (centres undefined)
inactive: all assays above

NS(=O)(=O)c1ccc(C(=O)O)cc1
inactive: all assays above

O=C(O)c1ccccc1OP(=O)(O)O
inactive: all assays above

CCCCCCCCCCCC
inactive: all assays above

CCN1CCC[C@H]1CNC(=O)c1cc(S(N)(=O)=O)ccc1OC
inactive: all assays above

COc1ccccc1OCC(O)CN1CCN(CC(=O)Nc2c(C)cccc2C)CC1 (centres undefined)
inactive: all assays above

CN1N=C(C(N)=O)CCC1=O
inactive: all assays above

CC(C)(C)c1nnc(NS(=O)(=O)c2ccccc2)s1
inactive: all assays above

CCC(=O)OC(C)c1ccccc1 (centres undefined)
inactive: all assays above

NC(=O)c1ccc([N+](=O)[O-])cc1
inactive: all assays above

CCOC(=O)Nc1ccc(NCc2ccc(F)cc2)nc1N
inactive: all assays above
